# Rows were chosen to be rich in hits. Some 9.2% of all compounds tested hit in one or more screens of this group.
# Lamin A splicing = changes lamin A minigene splicing in HeLa cells; AID 1487; actives 0.01% (n = 200,000); Potency, µM (series often up to 46.1 µM), actives largely listed as inhibitors; HeLa LMNA splicing GFP/RFP minigene ratio, 48 h; active = well fitted inhibition curve with a large enough effect in the signal ratio, with a control signal flat, not every such curve was filed as active; inconclusive = small, poorly fitted or top-dose-only effect, or effect the other way, or a change in a side signal; the % refers to the signal ratio
#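 Read-out is the ratio of GFP to DsRed2 object intensity, acquired by 488 nm laser-scanning cytometry on HeLa lamin A-EGFP minigene reporter cells. Compound incubation 48 hrs at 37 °C in Opti-MEM with 2% FBS; DMSO 0.5% final.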
# ALDH1A1 block = inhibitors of human aldehyde dehydrogenase 1A1 | AID 1030 | Potency, µM (titrated, usually from 75.3 µM), hits mostly inhibitors | actives 7.3% (n = 220,000) | Purified ALDH1A1, NADH fluorescence, propionaldehyde substrate
# HTT ATP protect = Huntington cell model cytoprotection by ATP luminescence; PC12 HTT-Q103 induced, cytoprotection, ATP luminescence, 40 h; Potency, µM (top dose mostly 56.4 µM), most hits filed as activators; actives 0.14% (n = 230,000); AID 1471; active = well fitted curve in the direction sought with a large enough effect; inconclusive = small, poorly fitted or top-dose-only effect, or another doubt; inactive = no such curve, though single readings can be large; an effect the other way counts as inactive or inconclusive; also: nearly all actives have a fitted effect of over 45% in size
#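 Rat PC12, Q103 Htt exon1-GFP fusion, ecdysone promoter; tebufenozide inducer 100 nM final; compound titration; qHTS, 1500 cells/well; ATPlite luminescent read.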
# JMJD2E inh = blocks human JMJD2E demethylase activity. B2RXH2. AID 2147. Potency, µM (titrated, usually from 57.1 µM), usual class: inhibitors. JMJD2E catalytic domain, FDH-coupled NADH fluorescence (FDH is formaldehyde dehydrogenase). actives 1.6% (n = 230,000); also: nearly all actives have a fitted effect of over 50% in size
# Target sequence (B2RXH2 1-337 limits assumed): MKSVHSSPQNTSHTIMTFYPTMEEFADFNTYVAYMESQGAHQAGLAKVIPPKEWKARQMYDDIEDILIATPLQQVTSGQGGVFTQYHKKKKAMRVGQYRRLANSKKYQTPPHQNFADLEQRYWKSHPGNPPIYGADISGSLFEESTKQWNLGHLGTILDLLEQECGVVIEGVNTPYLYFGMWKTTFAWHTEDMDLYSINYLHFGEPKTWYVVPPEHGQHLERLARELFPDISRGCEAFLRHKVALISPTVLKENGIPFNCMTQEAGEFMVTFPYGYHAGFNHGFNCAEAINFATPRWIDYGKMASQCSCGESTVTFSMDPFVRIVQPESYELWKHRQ
# HPGD inh = HPGD (human) dehydrogenase inhibition. P15428. purified HPGD, NADH fluorescence kinetic, PGE2 substrate. Potency, µM, usual class: inhibitors. actives 4.3% (n = 150,000). AID 894
#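 20 nM HPGD preincubated 15 min at room temperature with compound in 50 mM Tris-HCl pH 8, 0.01% Tween 20. Started with 1 mM NAD+ and 30 uM prostaglandin E2; NADH fluorescence (360/450 nm) read 5 times over 30-s intervals, last minus first.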
# HttQ103 aggreg = mutant huntingtin aggregation inhibition; AID 1688; actives 1.1% (n = 220,000); Potency, µM (doses to about 46.1 µM), hits mostly inhibitors; PC12 HttQ103-GFP aggregates, Acumen cytometry, 40 h; active = well fitted curve in the direction sought with a large enough effect; inconclusive = small, poorly fitted or top-dose-only effect, or another doubt; inactive = no such curve, though single readings can be large; an effect the other way counts as inactive or inconclusive; also: nearly all actives have a fitted effect of over 60% in size
#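 Steps: seed 1500 PC12 HTTQ103-GFP cells/well; add tebufenozide, 100 nM final; add compound titration; add ATPLite reagent; quantify GFP aggregates by laser scanning cytometry.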
# A number is an active result; – = inactive; ? = inconclusive; · = not tested or not shown; [ ] = remark or other dose. Unless noted, calls follow the shape of the dose curve; as a rule, active = well fitted inhibition curve with a large enough effect (not every such curve was filed as active); inconclusive = small, poorly fitted or top-dose-only effect, or another doubt; inactive = no such curve, though single readings can be large or run the other way.
SMILES,Lamin A splicing,ALDH1A1 block,HTT ATP protect,JMJD2E inh,HPGD inh,HttQ103 aggreg
O=C(O)/C=C/C(=O)Nc1ccc(Oc2ncnc3cc(Cl)ccc23)nc1,·,·,–[10 µM],–,·,–[9.22 µM]
CCOC(=O)C1(CC2CCCCO2)CCN(S(=O)(=O)c2cccc(F)c2)CC1 (stereo not drawn),–,25µM,–[10 µM],–,·,–[9.22 µM]
C[C@]12CCC(=O)C=C1[C@@H]1C[C@H]1[C@H]1[C@@H]3[C@@H]4C[C@H]4[C@@]4(CCC(=O)O4)[C@@]3(C)CC[C@@H]12,?,·,?,·,·,–
CCOCC(=O)Nc1nc2ccc(S(C)(=O)=O)cc2s1,–,17.8µM,–,–,–,–
CC(=O)NCC(=O)N[C@H](CCC(=O)O)C(=O)O,·,–,?,–,–,·
Cc1cccc2cc(CN(Cc3ccccc3)C(=O)c3cccc(F)c3)c(Cl)nc12,–,8.91µM,–,–,–,–
CC(=O)N(C)c1ccc(C(O)(C(F)(F)F)C(F)(F)F)cc1,·,–,–,–,·,–
COc1ccccc1-c1ccc(=O)n(CC(=O)NCC2CCCO2)n1 (stereo not drawn),–,–,–[10 µM],–,·,–[9.22 µM]
O=C(CCCC(=O)N1CCN(c2ccc([N+](=O)[O-])cc2)CC1)c1ccccc1,–,28.2µM,–[10 µM],–,–,–
Cc1ccn2c(C=O)c(-c3ccc(F)cc3)c(C=O)c2c1,·,13µM,–,–,·,–
Cn1nnc2cc(C(=O)N3CCSCC3)ccc21,–,–,–,–,1.6µM,–
COc1ccc(S(=O)(=O)N2CCOCC2)cc1NC(=O)CCc1c[nH]c2ccccc12,–,14µM,–,–,·,–
CCOC(=O)C1C(=O)NC(SCC(=O)Nc2nccs2)=C(C#N)C1c1ccccc1OCC (stereo not drawn),–,6.31µM,–[10 µM],–,12.6µM,–
COC(=O)c1ccccc1NC(=O)CSc1nnc(-c2ccncc2)o1,?,18µM,–[10 µM],–,–,–
COc1ccc(NCc2nnc(SCC(=O)c3ccc(OC)cc3)n2C)cc1,–,6.3µM,–,–,–,–
O=S(=O)(NCCSc1nnnn1-c1ccccc1)c1cccs1,–,12.6µM,–[0.074 µM],–,–,–
N#CCCS(=O)(=O)c1nnnn1-c1ccccc1,?,0.45µM,–,–,?,?
CN(C)S(=O)(=O)c1ccc2c(c1)c(=O)c(C(=O)NCCCN1CCCCCC1)cn2C,–,15µM,–[10 µM],–,–,–
C=CCN1c2ccccc2[C@]23C[C@@H](C(=O)OC)N(S(=O)(=O)c4ccc(C(F)(F)F)cc4)C2=NC(C(=O)OC)=C(C(=O)OC)[C@H]13,–[9.22 µM],–[13.5 µM],–[10 µM],–[11.4 µM],–,·
Cc1sc2nc(CN3CCCC3)nc(Cl)c2c1C,?,?,–[10 µM],?,–,13µM
Cc1ccc(CSCC(=O)N2CCN(c3ccccc3F)CC2)cc1,–,·,·,·,·,·
COC(=O)c1sc(=S)n(-c2cc(F)ccc2F)c1N,–[0.0737 µM],25µM,–[0.074 µM],–,28µM,–
Cc1ccc(OCc2nnc(SCC(=O)c3ccccc3)n2Cc2ccco2)cc1,?,?,–[0.074 µM],–,–,–
CCOc1ccc(C(=O)NC(=S)Nc2ccccc2N2CCOCC2)cc1Br,?,3.98µM,–[10 µM],–,–,–
CCOC(=O)C1=C(Cc2ccc(Cl)cc2)C(=O)c2ccccc2C1=O,?,?,–,?,3.55µM,–
SMILES,Lamin A splicing,ALDH1A1 block,HTT ATP protect,JMJD2E inh,HPGD inh,HttQ103 aggreg
Cc1oc2c(c1C(=O)NCc1cccnc1)C(=O)c1ccccc1C2=O,·,–,–[10 µM],?,·,3.5µM
CN(C)CCCNC(CC(=O)Nc1cccc([N+](=O)[O-])c1)C(=O)O (stereo not drawn),–,–,–[10 µM],–,–,–
CC(C)(C)C1CCc2[nH]nc(C(=O)O)c2C1 (stereo not drawn),–,–,3.55µM,–,–,–
Clc1ccc(-c2nnc3sc(-c4ccc(Br)o4)nn23)cc1,–,–,–[10 µM],?,?,–
COc1cccc(CNC(=O)C2CCN(Cc3cc4ccccc4n3Cc3ccccc3)CC2)c1OC,–,·,·,·,·,·
O=C(O[C@@H]1Cc2c(O)cc(O)cc2OC1c1ccc(O)c(O)c1)c1cc(O)c(O)c(O)c1 (stereo partly drawn),–,–,·,7.08µM,–,·
C=CC1=C2C=C(C3CC3)N(c3ccc(OC)cc3)C=C2C(=O)C(C)(OC(=O)c2ccco2)C1=O (stereo not drawn),–[9.22 µM],–[13.5 µM],–[10 µM],–[11.4 µM],–,·

# Source: PubChem
